# From PubChem BioAssay (Tox21)
# Inconclusive results are not listed. Where a call stands in place of a potency, no number is given. Values without a mark were called inactive. The source made the active and inactive calls. Unless noted, the call rests on the fitted dose curve; in most records, active means well fitted curve in the direction sought with a large enough effect in the repeat runs; inconclusive means weak or mixed curves; inactive means no such curve, though single readings can be large; an effect the other way counts as inactive or inconclusive.
# How the values were obtained:
# [1] = qHTS assay to identify small molecule antagonists of the peroxisome proliferator-activated receptor gamma (PPARg) signaling pathway - cell viability counter screen (AID 743194); further: nearly all actives have a fitted effect of over 55% in size
# Summary of the method: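 Cytotoxicity counter screen in PPARg-bla HEK293H cells, same wells as reporter assay. Compounds plus 50 nM rosiglitazone (final) for 17 h at 37 C, then viability read by CellTiter-Glo luminescence.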
# [2] = qHTS assay for small molecule agonists of the antioxidant response element (ARE) signaling pathway (AID 743202; active means well fitted activation curve with a large enough effect in the signal ratio in the repeat runs, not every such curve was filed as active; the % refers to the signal ratio)
# Summary of the method: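 Agonist mode reporter screen: HepG2 cells with ARE-controlled beta-lactamase are incubated with test compounds for 16 h at 37 C, and beta-lactamase activity is measured as fluorescence of cleaved B/G FRET substrate.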
# [3] = qHTS assay for small molecule agonists of the antioxidant response element (ARE) signaling pathway - cell viability counter screen (AID 743203; calls by dose curve; further: nearly all actives have a fitted effect of over 55% in size)
# Summary of the method: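 Compounds in DMSO were pinned onto ARE-bla HepG2 cells plated 5 hrs earlier at 2,000 cells/well. Sixteen hours later at 37C/5% CO2, CellTiter-Glo was added and luminescence measured after 30 min at room temperature.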
# [4] = qHTS assay for small molecule activators of the heat shock response signaling pathway - cell viability counter screen (AID 743209); further: nearly all actives have a fitted effect of over 50% in size
# Summary of the method: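 Counter screen for cytotoxicity in HeLa HSE-bla reporter cells. Treatment was 5 h at 37 C; viability was detected by luminescent ATP assay (CellTiter-Glo) in the same wells as the beta-lactamase read.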
# [5] = qHTS assay for small molecule activators of the heat shock response signaling pathway (AID 743210; active means well fitted activation curve with a large enough effect in the signal ratio in the repeat runs, with a control signal flat, not every such curve was filed as active; the % refers to the signal ratio;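 further: HeLa cells with beta-lactamase reporter driven by heat shock elements; series mostly up to about 63 µM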)
# Summary of the method: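 Quantitative high-throughput format using an engineered HeLa line in which heat shock response elements drive beta-lactamase; after 5 h with compound, cells received a B/G FRET substrate and fluorescence was read.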
# [6] = qHTS assay to identify small molecule agonists of the peroxisome proliferator-activated receptor delta (PPARd) signaling pathway - cell viability counter screen (AID 743211); further: nearly all actives have a fitted effect of over 55% in size
# Summary of the method: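 Read-out: CellTiter-Glo luminescence, 30 min RT, measured in the same wells as the beta-lactamase reporter. Cells: GeneBLAzer PPAR delta UAS-bla HEK293H, 3000 cells/well, compound exposure 17 h at 37C.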
# [7] = qHTS assay to identify small molecule that activate the aryl hydrocarbon receptor (AhR) signaling pathway - cell viability counter screen (AID 743086); further: nearly all actives have a fitted effect of over 45% in size; further: potency means the concentration at half of the fitted maximal effect
# Summary of the method: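 HepG2-AhR-luc (HG2L7.5c1) cells, 4000/well, treated 24 h at 37 C with compound; viability measured as CellTiter-Fluor fluorescence after 30 min in the same wells as the luciferase read.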
# [8] = biological target: Peroxisome proliferator-activated receptor gamma (Homo sapiens) (UniProt P37231); assay: qHTS assay to identify small molecule agonists of the peroxisome proliferator-activated receptor gamma (PPARg) signaling pathway (AID 743094; active means well fitted activation curve with a large enough effect in the signal ratio in the repeat runs, not every such curve was filed as active; the % refers to the signal ratio)
# Chain of Peroxisome proliferator-activated receptor gamma (Homo sapiens) (P37231 whole entry, looked up): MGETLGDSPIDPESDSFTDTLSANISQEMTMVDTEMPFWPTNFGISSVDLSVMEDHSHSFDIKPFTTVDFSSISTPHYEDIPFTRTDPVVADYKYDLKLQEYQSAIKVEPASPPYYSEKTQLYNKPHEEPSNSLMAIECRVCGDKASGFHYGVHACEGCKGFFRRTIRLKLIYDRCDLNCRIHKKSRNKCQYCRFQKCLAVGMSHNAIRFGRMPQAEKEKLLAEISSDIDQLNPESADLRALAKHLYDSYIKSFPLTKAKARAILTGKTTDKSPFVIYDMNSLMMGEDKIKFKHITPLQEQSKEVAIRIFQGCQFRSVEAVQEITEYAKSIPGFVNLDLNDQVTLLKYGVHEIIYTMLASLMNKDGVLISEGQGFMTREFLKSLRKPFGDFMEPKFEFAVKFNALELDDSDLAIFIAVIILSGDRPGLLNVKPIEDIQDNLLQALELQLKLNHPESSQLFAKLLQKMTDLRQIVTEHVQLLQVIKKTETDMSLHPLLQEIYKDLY
# Summary of the method: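 Following 5 h plating at 37C, PPARg-bla HEK293H cells receive compound or DMSO for 17 h; fluorescence intensity is recorded after LiveBLAzer B/G loading for 1 h at room temperature.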
# [9] = biological target: Peroxisome proliferator-activated receptor gamma (Homo sapiens) (UniProt P37231); assay: qHTS assay to identify small molecule antagonists of the peroxisome proliferator-activated receptor gamma (PPARg) signaling pathway (AID 743191; calls by dose curve; further: series mostly up to about 63 µM; nearly all actives have a fitted effect of over 30% in size)
# Summary of the method: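 GeneBLAzer PPARg UAS-bla HEK293H cells, 5 h post-plating, exposed to compounds 17 h at 37C. LiveBLAzer B/G FRET substrate added for 1 h at room temperature; beta-lactamase reporter read by fluorescence intensity.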
SMILES,outcome [1],Potency [2],outcome [3],outcome [4],outcome [5],outcome [6],Potency [7],outcome [8],Potency [9]
CCOC(=O)C(=O)c1csc(NC=O)n1,inactive,inactive,inactive,inactive,inactive,inactive,,,
N#CCCOCCOCCC#N,inactive,inactive,inactive,,inactive,inactive,inactive,inactive,
O=S(=O)(O)c1cc(O)ccc1O,inactive,,inactive,,inactive,inactive,,,
CCCCCCCC/C=C\CCCCCCCC(=O)OC[C@@H](O)[C@H]1OC[C@H](O)[C@H]1O,,,inactive,inactive,inactive,inactive,inactive,inactive,
C=CCOc1c(Br)cc(C(C)(C)c2cc(Br)c(OCC=C)c(Br)c2)cc1Br,inactive,,inactive,inactive,inactive,inactive,inactive,inactive,
O=C1OC(=O)c2ccccc21,inactive,inactive,inactive,inactive,inactive,inactive,inactive,inactive,
CO/N=C(/C(=O)N[C@@H]1C(=O)N2C(C(=O)O)=C(Cn3nnc(C)n3)CS[C@H]12)c1csc(N)n1,inactive,inactive,inactive,inactive,inactive,inactive,inactive,,
c1ccccc1,inactive,inactive,inactive,inactive,inactive,inactive,,,inactive
CCN(CC)C(=O)C1CN2CCc3cc(OC)c(OC)cc3C2CC1OC(C)=O (configuration not stated),inactive,inactive,inactive,inactive,inactive,inactive,,,
CC(=O)OC(C)(C)Cc1ccccc1,inactive,,inactive,inactive,inactive,inactive,inactive,,
C/C=C(\C)C(=O)OCC/C=C\CC,inactive,inactive,inactive,inactive,inactive,inactive,inactive,,
C=CCOc1c(Br)cc(Br)cc1Br,,inactive,,inactive,,,inactive,inactive,inactive
CCCCCC1CCCC(=O)O1 (configuration not stated),inactive,inactive,inactive,,inactive,inactive,inactive,inactive,
CC(=O)N1CCN(c2ccc(O)cc2)CC1,inactive,,inactive,inactive,,inactive,,,inactive
Cc1ccc(C(=O)C(=O)O)cc1C,inactive,inactive,inactive,inactive,inactive,inactive,,,inactive
O=C(O)c1ccc(OCCN2CCCCC2)cc1,inactive,inactive,,inactive,inactive,inactive,,,inactive
CC(=O)OC[C@H]1O[C@@H](OC(C)=O)[C@H](OC(C)=O)[C@@H]1OC(C)=O,inactive,,,inactive,,inactive,,,inactive
CCCCC(CC)CNC(=O)CC(C)OC(=O)CCC(=O)O (configuration not stated),inactive,inactive,,,inactive,inactive,,,
O=C(CN1CCN(Cc2ccc3c(c2)OCO3)CC1)N1c2ccccc2Sc2ccccc21,inactive,,,inactive,inactive,inactive,,,inactive

SMILES,outcome [1],Potency [2],outcome [3],outcome [4],outcome [5],outcome [6],Potency [7],outcome [8],Potency [9]
CC(C)=CC(C)(C)C,inactive,inactive,inactive,inactive,,inactive,inactive,,
Cc1nc2n(c(=O)c1CCN1CCC(C(=O)c3ccc(F)cc3)CC1)CCS2,inactive,,inactive,inactive,inactive,,,,inactive
Nc1c(NC/C=C\COc2cc(CN3CCCCC3)ccn2)c(=O)c1=O,inactive,,inactive,inactive,,inactive,,inactive,inactive
C[Si]1(C)N[Si](C)(C)N[Si](C)(C)N1,inactive,inactive,inactive,inactive,inactive,,inactive,inactive,
COc1ccc(OC)c(NC(=O)CC(C)=O)c1,inactive,inactive,inactive,inactive,inactive,inactive,inactive,,
COc1cc(C=O)ccc1OC(=O)C(C)C,inactive,inactive,inactive,inactive,inactive,inactive,inactive,inactive,
O=C(O)c1c(Cl)ccc(Cl)c1Cl,inactive,inactive,inactive,inactive,inactive,inactive,inactive,inactive,
COc1ccc(N=Nc2cc(C)c(N=Nc3ccc(S(=O)(=O)O)cc3)cc2OC)cc1,inactive,,,inactive,inactive,inactive,48.6 µM (active),inactive,
Cc1cccc(NC(=S)N(C)C)c1,inactive,inactive,inactive,inactive,,inactive,inactive,,
O=S(=O)(O)CCO,inactive,inactive,inactive,inactive,inactive,inactive,inactive,inactive,
CC(C)C(=O)Nc1cccc(C(F)(F)F)c1,inactive,inactive,inactive,inactive,inactive,inactive,,,
c1ccc(CNc2ncnc3nc[nH]c23)cc1,inactive,inactive,inactive,inactive,inactive,inactive,inactive,,
Nc1ccc(C(=O)OCC(O)CO)cc1 (configuration not stated),inactive,inactive,inactive,inactive,inactive,inactive,,,inactive
O=C(/C=C/c1ccccc1)NCCO,inactive,inactive,inactive,inactive,inactive,inactive,inactive,inactive,
CCCCCN(CCCOC)C(=O)C(CCC(=O)O)NC(=O)c1ccc(Cl)c(Cl)c1 (configuration not stated),inactive,inactive,inactive,,,inactive,,,inactive
CCCCCCCCCCCCCCCCCCN(C)C,inactive,inactive,inactive,,inactive,inactive,,,
CCC(C)(CCC(C)C)C(=O)[O-].CCC(C)(CCC(C)C)C(=O)[O-].[Zn+2] (configuration not stated),,inactive,inactive,,,inactive,inactive,,
C=CCOCC(CO)(COCC=C)COCC=C,,inactive,inactive,inactive,,inactive,inactive,,
Nc1nc(=O)n([C@@H]2O[C@H](CO)[C@@H](O)[C@@H]2F)cc1I,inactive,inactive,,inactive,,inactive,,,
